# What was measured:
# [1] = target: Calcium/calmodulin-dependent protein kinase type II subunit alpha (Homo sapiens) (UniProt Q9UQM7); details: at 1 µM;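 further: reported value is a mean percent inhibition of CAMK2A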
# [2] = target: Calcium/calmodulin-dependent protein kinase type II subunit delta (Homo sapiens) (UniProt Q13557); details: at 0.1 µM
# [3] = target: Calcium/calmodulin-dependent protein kinase type II subunit delta (Homo sapiens) (UniProt Q13557); details: at 1 µM
# [4] = target: T1, Calcium/calmodulin-dependent protein kinase type IV (Homo sapiens) (UniProt Q16566); details: at 0.1 µM
# T1 sequence (whole entry): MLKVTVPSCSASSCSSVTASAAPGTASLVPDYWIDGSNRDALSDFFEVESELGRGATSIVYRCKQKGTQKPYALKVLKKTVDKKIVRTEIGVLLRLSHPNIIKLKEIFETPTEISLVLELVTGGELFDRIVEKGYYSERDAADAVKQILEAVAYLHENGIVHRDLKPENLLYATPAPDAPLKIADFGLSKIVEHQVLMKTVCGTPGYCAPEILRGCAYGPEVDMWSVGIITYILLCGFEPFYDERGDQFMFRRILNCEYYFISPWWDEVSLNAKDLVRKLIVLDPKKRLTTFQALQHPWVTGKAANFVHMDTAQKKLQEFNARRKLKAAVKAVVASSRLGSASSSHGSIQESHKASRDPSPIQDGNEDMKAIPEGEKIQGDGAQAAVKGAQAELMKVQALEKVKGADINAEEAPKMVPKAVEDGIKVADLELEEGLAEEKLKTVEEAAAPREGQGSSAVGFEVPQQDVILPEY
# [5] = target: T1, Calcium/calmodulin-dependent protein kinase type IV (Homo sapiens); details: at 1 µM
# [6] = target: T2, Serine/threonine-protein kinase Chk1 (Homo sapiens) (UniProt O14757); details: at 0.1 µM
# T2 sequence (whole entry): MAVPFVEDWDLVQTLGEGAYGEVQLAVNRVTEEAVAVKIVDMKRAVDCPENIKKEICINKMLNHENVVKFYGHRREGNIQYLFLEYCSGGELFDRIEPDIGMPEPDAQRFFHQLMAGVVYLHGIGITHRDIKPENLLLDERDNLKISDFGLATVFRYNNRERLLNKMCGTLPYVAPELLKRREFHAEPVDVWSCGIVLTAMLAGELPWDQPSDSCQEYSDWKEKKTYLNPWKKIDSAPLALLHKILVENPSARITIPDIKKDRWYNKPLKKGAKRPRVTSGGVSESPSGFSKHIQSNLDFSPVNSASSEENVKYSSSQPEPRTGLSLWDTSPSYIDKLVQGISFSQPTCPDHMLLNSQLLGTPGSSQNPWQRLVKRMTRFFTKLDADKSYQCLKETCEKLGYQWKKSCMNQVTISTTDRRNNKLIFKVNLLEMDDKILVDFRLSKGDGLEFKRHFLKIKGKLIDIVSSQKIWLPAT
# [7] = target: T2, Serine/threonine-protein kinase Chk1 (Homo sapiens); details: at 1 µM
# [8] = target: Serine/threonine-protein kinase Chk2 (Homo sapiens) (UniProt O96017); details: at 0.1 µM
# Chain of Serine/threonine-protein kinase Chk2 (Homo sapiens) (O96017 whole entry): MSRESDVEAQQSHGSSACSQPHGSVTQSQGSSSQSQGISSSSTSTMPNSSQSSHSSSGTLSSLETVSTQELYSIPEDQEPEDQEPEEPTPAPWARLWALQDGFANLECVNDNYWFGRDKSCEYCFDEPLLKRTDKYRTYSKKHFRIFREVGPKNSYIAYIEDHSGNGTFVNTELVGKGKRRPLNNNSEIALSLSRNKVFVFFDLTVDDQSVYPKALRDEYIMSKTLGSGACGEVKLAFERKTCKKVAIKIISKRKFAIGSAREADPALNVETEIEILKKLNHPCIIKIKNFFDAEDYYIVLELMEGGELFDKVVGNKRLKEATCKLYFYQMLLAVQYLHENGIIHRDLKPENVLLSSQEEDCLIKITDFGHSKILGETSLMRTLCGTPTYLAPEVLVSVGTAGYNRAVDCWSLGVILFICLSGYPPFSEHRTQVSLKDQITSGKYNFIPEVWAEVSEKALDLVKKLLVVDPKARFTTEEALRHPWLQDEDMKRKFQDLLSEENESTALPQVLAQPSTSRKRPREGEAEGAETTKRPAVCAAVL
# [9] = target: Serine/threonine-protein kinase Chk2 (Homo sapiens) (UniProt O96017); details: at 1 µM
# [10] = target: Death-associated protein kinase 1 (Homo sapiens) (UniProt P53355); details: at 0.1 µM
# [11] = target: Death-associated protein kinase 1 (Homo sapiens) (UniProt P53355); details: at 1 µM
# [12] = target: T3, Serine/threonine-protein kinase DCLK2 (Homo sapiens) (UniProt Q8N568); details: at 0.1 µM
# T3 sequence (whole entry): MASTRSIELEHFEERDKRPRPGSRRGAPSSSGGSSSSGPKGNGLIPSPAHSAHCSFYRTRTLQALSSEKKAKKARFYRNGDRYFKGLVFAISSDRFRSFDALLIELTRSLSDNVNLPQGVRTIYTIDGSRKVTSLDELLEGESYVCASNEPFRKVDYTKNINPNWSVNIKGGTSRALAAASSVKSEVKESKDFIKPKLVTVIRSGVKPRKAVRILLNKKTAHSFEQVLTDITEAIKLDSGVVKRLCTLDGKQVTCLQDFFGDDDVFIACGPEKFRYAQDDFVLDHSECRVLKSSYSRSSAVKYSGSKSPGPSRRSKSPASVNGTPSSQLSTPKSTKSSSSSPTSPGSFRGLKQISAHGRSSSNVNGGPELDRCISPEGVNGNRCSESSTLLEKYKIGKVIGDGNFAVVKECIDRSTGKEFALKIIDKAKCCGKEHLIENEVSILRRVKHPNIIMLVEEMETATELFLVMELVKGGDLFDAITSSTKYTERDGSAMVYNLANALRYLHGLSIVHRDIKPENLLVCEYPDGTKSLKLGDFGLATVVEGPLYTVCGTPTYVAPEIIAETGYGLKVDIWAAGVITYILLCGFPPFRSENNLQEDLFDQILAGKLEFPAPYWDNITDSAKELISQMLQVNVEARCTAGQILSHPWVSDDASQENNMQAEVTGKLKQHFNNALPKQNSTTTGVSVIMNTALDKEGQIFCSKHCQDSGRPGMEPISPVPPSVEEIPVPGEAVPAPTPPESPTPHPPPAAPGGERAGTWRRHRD
# [13] = target: T3, Serine/threonine-protein kinase DCLK2 (Homo sapiens); details: at 1 µM
# [14] = target: MAP kinase-activated protein kinase 2 (Homo sapiens) (UniProt P49137); details: at 0.1 µM
# Chain of MAP kinase-activated protein kinase 2 (Homo sapiens) (P49137 whole entry, looked up): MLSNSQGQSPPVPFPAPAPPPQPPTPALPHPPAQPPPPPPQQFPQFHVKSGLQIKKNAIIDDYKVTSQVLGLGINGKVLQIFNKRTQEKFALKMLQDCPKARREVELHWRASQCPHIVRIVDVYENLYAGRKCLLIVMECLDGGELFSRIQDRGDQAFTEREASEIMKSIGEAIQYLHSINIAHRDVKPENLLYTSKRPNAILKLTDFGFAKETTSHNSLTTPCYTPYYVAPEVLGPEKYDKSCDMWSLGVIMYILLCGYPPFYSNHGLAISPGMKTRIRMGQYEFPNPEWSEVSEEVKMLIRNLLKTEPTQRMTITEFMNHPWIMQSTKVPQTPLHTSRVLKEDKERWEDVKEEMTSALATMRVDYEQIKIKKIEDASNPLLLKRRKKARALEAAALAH
# [15] = target: MAP kinase-activated protein kinase 2 (Homo sapiens) (UniProt P49137); details: at 1 µM
# [16] = target: MAP kinase-activated protein kinase 3 (Homo sapiens) (UniProt Q16644); details: at 0.1 µM
# Chain of MAP kinase-activated protein kinase 3 (Homo sapiens) (Q16644 whole entry, looked up): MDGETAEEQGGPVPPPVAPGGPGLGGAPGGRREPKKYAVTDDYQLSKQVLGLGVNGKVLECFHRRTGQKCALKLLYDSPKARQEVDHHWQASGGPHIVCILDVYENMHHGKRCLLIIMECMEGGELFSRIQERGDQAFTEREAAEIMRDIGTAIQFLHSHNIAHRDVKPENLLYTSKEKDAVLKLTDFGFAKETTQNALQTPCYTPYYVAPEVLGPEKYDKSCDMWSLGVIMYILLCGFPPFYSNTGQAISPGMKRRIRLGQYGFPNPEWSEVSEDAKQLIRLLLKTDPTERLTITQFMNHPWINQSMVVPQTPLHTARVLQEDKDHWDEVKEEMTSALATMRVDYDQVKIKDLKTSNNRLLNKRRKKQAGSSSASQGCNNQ
# [17] = target: MAP kinase-activated protein kinase 3 (Homo sapiens) (UniProt Q16644); details: at 1 µM
# [18] = target: Serine/threonine-protein kinase MARK1 (Homo sapiens) (UniProt Q9P0L2); details: at 0.1 µM
# Chain of Serine/threonine-protein kinase MARK1 (Homo sapiens) (Q9P0L2 whole entry, looked up): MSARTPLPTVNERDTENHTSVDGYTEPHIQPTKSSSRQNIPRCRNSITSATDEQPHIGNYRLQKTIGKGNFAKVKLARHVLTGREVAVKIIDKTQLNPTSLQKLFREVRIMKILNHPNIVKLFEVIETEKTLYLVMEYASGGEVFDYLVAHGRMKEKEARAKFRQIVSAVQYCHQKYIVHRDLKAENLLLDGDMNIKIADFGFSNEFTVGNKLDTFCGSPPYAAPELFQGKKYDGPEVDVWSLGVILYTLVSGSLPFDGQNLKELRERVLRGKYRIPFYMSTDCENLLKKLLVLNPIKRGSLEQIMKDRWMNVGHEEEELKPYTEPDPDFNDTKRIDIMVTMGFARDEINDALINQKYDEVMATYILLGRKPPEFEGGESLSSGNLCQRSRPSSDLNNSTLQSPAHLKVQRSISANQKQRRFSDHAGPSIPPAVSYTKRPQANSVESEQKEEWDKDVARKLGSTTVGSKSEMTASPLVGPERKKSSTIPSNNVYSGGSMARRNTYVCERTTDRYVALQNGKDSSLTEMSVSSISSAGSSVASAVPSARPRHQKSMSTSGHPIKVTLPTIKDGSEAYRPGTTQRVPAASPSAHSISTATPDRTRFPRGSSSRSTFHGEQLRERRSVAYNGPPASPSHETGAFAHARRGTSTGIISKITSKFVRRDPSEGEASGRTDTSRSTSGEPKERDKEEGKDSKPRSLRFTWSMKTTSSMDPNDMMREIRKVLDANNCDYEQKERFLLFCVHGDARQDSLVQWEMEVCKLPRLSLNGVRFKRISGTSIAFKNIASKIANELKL
# [19] = target: Serine/threonine-protein kinase MARK1 (Homo sapiens) (UniProt Q9P0L2); details: at 1 µM
# [20] = target: MAP/microtubule affinity-regulating kinase 3 (Homo sapiens) (UniProt P27448); details: at 0.1 µM;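 further: mean percent inhibition of MARK3 kinase activity, measured within the GSK PKIS screening panel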
# Chain of MAP/microtubule affinity-regulating kinase 3 (Homo sapiens) (P27448 whole entry, looked up): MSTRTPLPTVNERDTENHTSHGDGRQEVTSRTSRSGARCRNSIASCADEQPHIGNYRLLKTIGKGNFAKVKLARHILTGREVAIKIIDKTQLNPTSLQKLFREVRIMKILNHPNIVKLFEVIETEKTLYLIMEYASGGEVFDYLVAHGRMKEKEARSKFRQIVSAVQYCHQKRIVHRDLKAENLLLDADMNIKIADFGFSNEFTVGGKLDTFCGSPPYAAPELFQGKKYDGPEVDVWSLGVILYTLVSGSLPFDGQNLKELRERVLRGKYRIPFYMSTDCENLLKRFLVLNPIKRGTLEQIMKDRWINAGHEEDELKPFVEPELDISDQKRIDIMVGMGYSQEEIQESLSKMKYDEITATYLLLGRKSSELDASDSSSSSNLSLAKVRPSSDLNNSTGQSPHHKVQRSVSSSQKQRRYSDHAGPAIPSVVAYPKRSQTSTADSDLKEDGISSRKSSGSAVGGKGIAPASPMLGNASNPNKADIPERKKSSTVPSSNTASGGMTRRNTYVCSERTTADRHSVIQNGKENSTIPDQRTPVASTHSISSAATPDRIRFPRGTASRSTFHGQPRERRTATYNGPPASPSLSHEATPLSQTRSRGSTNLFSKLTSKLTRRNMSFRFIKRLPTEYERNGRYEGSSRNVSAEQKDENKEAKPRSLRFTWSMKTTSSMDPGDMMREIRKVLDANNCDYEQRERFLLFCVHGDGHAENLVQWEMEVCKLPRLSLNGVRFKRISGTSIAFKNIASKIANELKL
# Chain of Calcium/calmodulin-dependent protein kinase type II subunit alpha (Homo sapiens) (Q9UQM7 whole entry): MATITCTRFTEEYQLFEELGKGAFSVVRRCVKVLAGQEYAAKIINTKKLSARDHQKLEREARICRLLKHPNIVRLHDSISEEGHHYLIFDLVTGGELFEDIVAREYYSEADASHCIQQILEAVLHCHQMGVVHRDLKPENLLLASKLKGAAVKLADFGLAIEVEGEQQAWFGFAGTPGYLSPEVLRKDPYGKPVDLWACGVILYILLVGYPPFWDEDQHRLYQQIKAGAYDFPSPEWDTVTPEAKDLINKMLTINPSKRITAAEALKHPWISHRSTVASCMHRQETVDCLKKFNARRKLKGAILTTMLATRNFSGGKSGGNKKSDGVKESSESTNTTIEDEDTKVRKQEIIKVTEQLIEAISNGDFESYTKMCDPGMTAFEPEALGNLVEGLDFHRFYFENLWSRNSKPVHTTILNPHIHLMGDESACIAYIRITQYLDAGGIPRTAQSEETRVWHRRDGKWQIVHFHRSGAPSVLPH
# Chain of Calcium/calmodulin-dependent protein kinase type II subunit delta (Homo sapiens) (Q13557 whole entry): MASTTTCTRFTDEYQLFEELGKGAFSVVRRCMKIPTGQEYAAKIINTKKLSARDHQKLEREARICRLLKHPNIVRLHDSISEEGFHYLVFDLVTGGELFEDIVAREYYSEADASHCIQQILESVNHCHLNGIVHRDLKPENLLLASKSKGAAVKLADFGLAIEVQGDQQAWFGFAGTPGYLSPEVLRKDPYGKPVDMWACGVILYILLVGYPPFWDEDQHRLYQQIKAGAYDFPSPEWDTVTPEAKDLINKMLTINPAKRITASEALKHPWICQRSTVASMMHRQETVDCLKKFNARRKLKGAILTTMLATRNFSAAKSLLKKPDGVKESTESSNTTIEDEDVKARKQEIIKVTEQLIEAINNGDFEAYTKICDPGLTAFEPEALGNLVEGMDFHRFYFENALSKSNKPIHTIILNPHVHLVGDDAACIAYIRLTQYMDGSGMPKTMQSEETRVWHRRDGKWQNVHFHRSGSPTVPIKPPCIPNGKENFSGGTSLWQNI
Compound,inhibition [1],inhibition [2],inhibition [3],inhibition [4],inhibition [5],inhibition [6],inhibition [7],inhibition [8],inhibition [9],inhibition [10],inhibition [11],inhibition [12],inhibition [13],inhibition [14],inhibition [15],inhibition [16],inhibition [17],inhibition [18],inhibition [19],inhibition [20]
c1ccc(COc2ccc(Nc3ncnc4ccc(-c5ccco5)cc34)cc2)cc1,0.02%,0.67%,0.25%,1.19%,0.04%,0.21%,-0.59%,1.08%,4.69%,2.45%,0.73%,-0.98%,-0.08%,2.44%,0.12%,1.07%,-0.28%,0.18%,1.8%,0.1%
COc1cc(N2CCN(C(C)C)CC2)ccc1Nc1nc(Nc2ccc(F)cc2C(N)=O)c2cc[nH]c2n1,53.3%,29%,75.1%,4.5%,29.3%,3.09%,27.8%,49.6%,79.1%,5.07%,46%,-0.62%,8.47%,0.94%,5.03%,3.04%,7.11%,7.7%,47.7%,12.3%
CCn1c(-c2nonc2N)nc2ccccc21,5.38%,4.24%,4.89%,-0.37%,1.93%,6.35%,4.95%,0.53%,1.9%,4.46%,7.32%,-0.38%,-3.76%,0.79%,1.12%,3.15%,1.52%,2.03%,3.52%,3.42%
CCN1CCC(CC(=O)Nc2n[nH]c3nnc(-c4cccc(F)c4F)cc23)CC1,-0.76%,2.44%,0.77%,2.76%,-0.58%,1.72%,-1.03%,1.92%,0.24%,3.62%,3.28%,-0.85%,1.18%,1.15%,0.52%,1.74%,0.62%,1.89%,2.48%,2.14%
CC(C)(CO)CNC(=O)c1ccc2c(c1)/C(=N/Nc1ccc(S(N)(=O)=O)cc1)C(=O)N2,4.28%,0.61%,12.2%,0.55%,-0.51%,0.39%,-3.69%,-0.89%,5.93%,-0.17%,0.07%,0.04%,1.76%,-0.45%,-1.03%,2.49%,2.07%,10.3%,52.5%,5.88%
COc1ccc(-c2nn3ncccc3c2-c2ccnc(Nc3ccc4c(c3)OCCO4)n2)cc1,-2.04%,0.97%,0.2%,1.75%,-0.47%,-2.62%,-1.19%,-1.05%,0.02%,2.51%,2.06%,-1.54%,-0.74%,0.19%,0.03%,30.9%,37%,0.34%,2.66%,3%
Nc1ncc(-c2cccc(S(N)(=O)=O)c2)c2scc(-c3ccc(F)c(Cl)c3)c12,0.53%,3.74%,2.95%,1.75%,1.03%,5.24%,2.44%,3.46%,7.7%,5.41%,3.2%,0.41%,0.61%,1.76%,1.12%,6%,15.7%,3.57%,5.62%,-0.65%
CN(C)CCOc1ccc(-c2nc(-c3ccncc3)c(-c3ccc4c(c3)CC/C4=N\O)[nH]2)cc1,2.29%,1.28%,1.23%,0.04%,-0.88%,2.48%,5.39%,1.94%,4.06%,3.99%,5.09%,0.7%,1.55%,1.68%,2.27%,2.57%,4.19%,2.54%,3.97%,2.63%
CCn1c(-c2nonc2N)nc2cnc(Oc3cccc(NC(=O)c4ccc(N(C)C)cc4)c3)cc21,5.87%,1.23%,17.3%,0.01%,1.14%,0.31%,5.78%,1.31%,8.31%,1.42%,0.59%,0.41%,0.72%,1.12%,0.16%,2.53%,2.85%,2.53%,10.8%,2.76%
CCn1cc(-c2ccnc3[nH]ccc23)c(-c2cccc(NC(=O)Nc3ccc(OCc4ccccc4)cc3)c2)n1,-2.25%,1.86%,-0.28%,0.6%,-0.67%,1.82%,-1.06%,-0.17%,-0.76%,1.61%,1.12%,-1.87%,-0.63%,-0.39%,-0.71%,0.57%,1.13%,0.74%,3.68%,1.29%
Clc1ccc(-c2nn3ncccc3c2-c2ccnc(Nc3ccccc3)n2)cc1,0.86%,1.7%,1.08%,4.89%,-0.99%,-0.54%,-0.93%,0.52%,1.08%,0.42%,-0.24%,1.9%,6.65%,0.42%,-0.09%,22.4%,32.1%,1.31%,0.37%,-2.23%
COc1cc(Nc2nccc(Nc3ccc4c(C)n[nH]c4c3)n2)cc(OC)c1OC,4.38%,3.41%,3.54%,1.45%,4.68%,1.45%,3.35%,1.73%,9.02%,1.68%,2.65%,-0.29%,2.5%,0.91%,0.86%,1.05%,1.36%,2.59%,8.82%,3.33%
COc1cccc(-n2ncc3c(N/N=C/c4ccc(F)cc4)ncnc32)c1,3.26%,3.08%,3.49%,-2.69%,-2.57%,2.07%,5.65%,2.49%,3.64%,4.6%,5.45%,1.07%,0.2%,1.96%,2.72%,3.14%,3.2%,3.33%,5.14%,4.91%
Cc1ccc(O)cc1Nc1ccnc2cc(-c3ccccn3)ccc12,5.11%,4.51%,6.51%,-0.2%,0.26%,4.18%,4.5%,3.95%,5.81%,3.99%,5.29%,1.56%,2.1%,1.91%,1.68%,7.63%,19.4%,4.13%,6.28%,4.39%

# Source: ChEMBL document CHEMBL1961873, “Compounds: GSK PKIS; Assays: Nanosyn kinase panel” (2012)
